Compounds without any hit were thinned out: in the full panel of roughly 83,000, 20% have a hit.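 Method: cells in 96-well plates; compound added at one concentration; 48 h incubation; percent growth measured; values under 10 scored active.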 Active and inactive are the calls of the source.
Tested on: U251 CNS
Test: NCI-60 one-dose screen, 48 h (100 = growth as untreated, 0 = no growth, -100 = all killed)
Conditions: 10 µM unless noted

Row | SMILES | growth
1 | COc1ccc(-c2nn(-c3ccccc3)cc2/C=C/C(=O)c2ccc(NC(=O)CCCCCCC(=O)NO)cc2)cc1 | 106% (inactive)
2 | O=C(NCCCNc1cc(-c2cn(-c3ccccc3)nc2-c2cccc(O)c2)ccn1)Nc1cccc(C(F)(F)F)c1 | 33.5% (inactive)
3 | Cc1[nH]nc2ccc(-c3nc4cnc(N5CCN(C)CC5)cn4c3Nc3ccc(F)cc3Br)cc12 | 14.4% (inactive)
4 | O=C(/C=C/c1cccc(O)c1)c1ccc(O)cc1 | 43.3% (inactive)
5 | C#Cc1ccc(NC(=O)c2ccc(/C=C/C(=O)c3nccn3C)cc2)c(F)c1 | 5.03% (active)
6 | O=C(Nc1ccc(F)cc1)c1cc(-c2ccc(F)cc2F)ccc1O | 6.63% (active)
7 | Oc1ccc(CSc2nnc(-c3ccc(Oc4ccccc4)cc3)o2)c2cccnc12 | -4.12% (active)
8 | Cc1ccc(NC(=O)c2ccc(CN3CCN(C)CC3)c(C(F)(F)F)c2)cc1Oc1ccc(-c2[nH]nc3ncnc(N)c23)cc1 | -27.7% (active)
9 | N#Cc1c(NC(=O)c2ccccc2C(F)(F)F)sc2c1CCC(=O)C2 | 16.3% (inactive)
10 | CCN(CC)c1ccc2cc(C(=O)NCCOCCOCCOCCn3cc(CCC(=O)Nc4ccc(C(=O)c5ccc(NC(=O)OC(C)(C)C)cc5)cc4)nn3)c(=O)oc2c1 | 69.8% (inactive)
11 | CS(=O)(=O)c1ccc(-c2nn(-c3ccccc3)cc2/C=N/NC(=O)c2ccncc2)cc1 | 105% (inactive)
12 | Cc1ccc(S(=O)(=O)N/N=C/c2cn(-c3ccc(F)cc3)nc2-c2ccc(S(C)(=O)=O)cc2)cc1 | 101% (inactive)
13 | CS(=O)(=O)c1ccc(-c2nn(-c3ccccc3)cc2/C=C/C(=O)c2ccc(Br)cc2)cc1 | 86.1% (inactive)
14 | O=C(NCCCNc1cc(-c2cn(-c3ccccc3)nc2-c2cccc(O)c2)ccn1)Nc1ccc(F)cc1 | 3.22% (active)
15 | CN1C(=O)N(C)C2C1NN=c1s/c(=C\c3ccccn3)c(=O)n12 (configuration not stated) | 101% (inactive)
16 | Fc1ccc(-c2cc3nc(C(Cl)Cl)nc(-c4cccs4)n3n2)cc1 | -3.12% (active)

Row | SMILES | growth
17 | COc1ccc([C@H]2c3[nH]c4ccccc4c3C[C@@H]3C(=O)N(C4CCN(Cc5ccccc5)CC4)CC(=O)N23)c(OC)c1 | 75.8% (inactive)
18 | Cn1ccnc1C(=O)/C=C/c1ccc(C(=O)Nc2ccc(NC(=O)CCNC(=O)c3csc(Br)n3)cc2)cc1 | 23.9% (inactive)
19 | Cc1nn(-c2ccccc2)cc1/C=N/Nc1nc(Nc2ccccc2)nc(Nc2ccc(S(N)(=O)=O)cc2)n1 | -22.3% (active)
20 | COCCC[C@H]1O[C@@](O)([C@H](C)[C@@H]2CC(OC)C(O)/C=C(C)/C=C(C)/C=C(\C)C(OC3O[C@@H](C)[C@H](O)C(O)[C@@H]3O)C(C)/C=C(C)/C=C(OC)/C=C(\C)C(=O)O2)C(OC)C(O)[C@]1(C)O[C@H]1C[C@@H](O)[C@H](O[C@H]2C[C@](C)(O)[C@H](O)C(C)O2)C(C)O1 (some centres not stated) | 47% (inactive)
21 | COc1ccc(N2C(=O)c3cc(OC)c(OC)cc3NC2SCc2ccccc2)cc1 (configuration not stated) | 108% (inactive)
22 | Cc1cc2nc(C(Cl)Cl)nc(-c3ccco3)n2n1 | 53.8% (inactive)
23 | COc1ccc(S(=O)(=O)NCCCNc2nccc(-n3cnc4ccccc43)n2)cc1 | 94.5% (inactive)
24 | O=C(NCCCNc1cc(-c2cn(-c3ccccc3)nc2-c2cccc(O)c2)ccn1)Nc1cc(C(F)(F)F)cc(C(F)(F)F)c1 | 51.5% (inactive)
25 | Cc1ccc(NC(=O)c2ccc(CN3CCN(C)CC3)c(I)c2)cc1Oc1ccc(-c2[nH]nc3ncnc(N)c23)cc1 | -59.8% (active)
26 | Cc1ccc(-n2cc(/C=C/C(=O)c3ccc(S(C)(=O)=O)cc3)c(-c3ccc(S(C)(=O)=O)cc3)n2)cc1 | 95.6% (inactive)
27 | COc1cc(/C=C/C(=O)c2ccc(NC(=O)CSc3nnc(-c4ccc5nc(-c6ccccc6)[nH]c5c4)o3)cc2)cc(OC)c1OC | 80.6% (inactive)
28 | O=c1oc2ccc(-c3ccc(F)cc3F)cc2c(=O)n1-c1cccc(C(F)(F)F)c1 | 10.2% (inactive)
29 | C#CCOc1ccccc1C(Nc1ccccc1)c1nnnn1C1CCCCC1 (configuration not stated) | 99.9% (inactive)
30 | NCCN1CCN(c2nc(-c3ccccc3)nc3nc(-c4ccccc4)oc23)CC1 | -51.4% (active)
31 | CN1C(=O)N(C)C2Nn3c(s/c(=C\c4ccccn4)c3=O)=NC21 (configuration not stated) | 105% (inactive)
32 | CNC(=O)c1cc(N2CCc3cc(NC(=O)Nc4ccc(Cl)c(Cl)c4)ccc32)ccn1 | 70% (inactive)
